# Values joined by “and” are separate entries in the source; they are usually repeats but may differ in a detail not shown here. Equal entries are not always repeated. Screen size: about 390,000 compounds; about 4,000 (1%) were called active. Not shown: some 7% with an inconclusive outcome. Calls follow the shape of the dose curve; as a rule, active = well fitted inhibition curve with a large enough effect; inconclusive = small, poorly fitted or top-dose-only effect, or another doubt; inactive = no such curve, though single readings can be large or run the other way. Many of the other results were omitted from the sample, so actives are more common in it than they were.
# Target: DNA polymerase iota (Homo sapiens) (UniProt Q9UNA4)
# Test: qHTS for Inhibitors of Polymerase Iota
# Conditions: Pol iota fluorescent replication assay, 10 min; series mostly up to 115 µM; activity, negative = inhibition: at the top concentration
# Outline: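 Pol iota at 10 nM preincubated 15 min with compounds at room temperature; reaction started with fluorescent substrate, 50 nM final. Fluorescence read kinetically at 0 and 10 min; buffer-only wells as negative control.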
# Potency is read from the fitted curve at half-maximal effect.
# Chain of DNA polymerase iota (Homo sapiens) (Q9UNA4 whole entry, looked up): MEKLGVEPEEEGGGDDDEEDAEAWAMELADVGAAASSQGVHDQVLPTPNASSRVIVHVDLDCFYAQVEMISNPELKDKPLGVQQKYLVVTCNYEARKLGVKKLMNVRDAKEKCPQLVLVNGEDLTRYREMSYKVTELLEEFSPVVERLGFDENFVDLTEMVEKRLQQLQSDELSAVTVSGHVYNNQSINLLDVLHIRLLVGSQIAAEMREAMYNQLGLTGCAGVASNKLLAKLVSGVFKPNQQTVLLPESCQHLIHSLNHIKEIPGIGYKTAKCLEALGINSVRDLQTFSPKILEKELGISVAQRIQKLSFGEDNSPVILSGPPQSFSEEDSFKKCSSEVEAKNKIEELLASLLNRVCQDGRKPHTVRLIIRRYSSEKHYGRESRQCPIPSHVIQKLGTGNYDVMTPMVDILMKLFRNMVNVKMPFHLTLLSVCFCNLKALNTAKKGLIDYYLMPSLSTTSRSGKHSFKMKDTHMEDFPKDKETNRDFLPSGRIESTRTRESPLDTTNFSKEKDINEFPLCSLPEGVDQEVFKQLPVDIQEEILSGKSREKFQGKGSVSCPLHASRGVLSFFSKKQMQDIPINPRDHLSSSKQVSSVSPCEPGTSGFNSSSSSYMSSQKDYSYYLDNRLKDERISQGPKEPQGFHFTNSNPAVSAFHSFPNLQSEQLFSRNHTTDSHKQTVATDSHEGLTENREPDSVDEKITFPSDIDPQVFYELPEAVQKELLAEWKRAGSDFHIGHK
SMILES,"activity, negative = inhibition",Potency
CN(C)c1ccc(/C=C/c2c3ccccc3nc3ccccc23)cc1,-2.85% (inactive),–
COc1ccc(-c2cn3nc(N4CCCC(C(=O)NCCCOC(C)C)C4)sc3n2)cc1 (stereo unspecified),23.1% (inactive),–
COc1ccc(NC(=O)Nc2cccc(-c3noc(C)n3)c2)cc1,3.68% (inactive),–
CCn1cc(C(=O)N(C)Cc2ccccc2)c(=O)c2cc(S(=O)(=O)N3CCCCCC3)ccc21,15.7% (inactive),–
CCOc1ccc(C(=O)COC(=O)c2ccc(-n3cnnn3)cc2)cc1,32.9% (inactive),–
CC(C)c1ccc(NC(=S)NNc2ccc(Cl)c(C(=O)O)c2)cc1,–,11.2 µM (active)
COc1ccc(CNC(=O)Cn2nnc(-c3ccc(S(C)(=O)=O)cc3)n2)cc1,-14.7% (inactive),–
O=C1C2C3C=CC(C4CC34)C2C(=O)N1/N=C/c1ccc(-c2ccccc2[N+](=O)[O-])o1 (stereo unspecified),-5.9% (inactive),–
COC1=C/C(=C/c2c(N)n3nc(CC(=O)N4CCOCC4)sc3nc2=O)C=CC1=O,–,22.4 µM (active)
COc1ccc(NS(=O)(=O)c2cc3c4c(c2)CC(=O)N4CCC3)cc1Cl,-8.67% (inactive),–
CCN(CC)CCNC(=O)Cn1ncc2c3ccccc3n(Cc3ccccc3C)c2c1=O,20.6% (inactive),–
Cc1ccc2nc(/C(C#N)=C/c3ccc(-c4ccc(C(=O)OC(C)C)cc4)o3)[nH]c2c1,18.9% (inactive),–
Cc1ccc(-n2c(=O)c3cccnc3n2CC(=O)NCc2ccc(F)cc2)cc1C,22.8% (inactive),–
Cc1cccc(CN2Cc3cccc4c3[C@H](C=CC4)CC2=S)c1,31.4% (inactive),–
CCc1ccccc1NC(=O)N1CCC2(CC1)Oc1ccccc1C(=O)N2Cc1ccccc1F,-3.54% (inactive),–
CCc1cc2c(-c3ccccc3)cc(=O)oc2c2c1OCN(Cc1ccc(C)cc1)C2,21.1% (inactive),–
CSc1nnc(SCc2nc3sc(C(=O)O)c(C)c3c(=O)[nH]2)s1,–,3.98 µM (active)
N#Cc1cccc(OC(=O)c2ccc3c(=O)n4c(nc3c2)CCC4)c1,–,20 µM (active)
C=CC1C(OC2OC(CO)C(O)C(O)C2O)OC=C(C(=O)OC)C1CC1CC(=O)CC(CC(=O)CCc2ccc(O)cc2)O1 (stereo unspecified),20% (inactive),–
CCCCC(=O)OC1=CN(Cc2ccccc2)S(=O)(=O)c2ccccc21,2.75% (inactive),–
CC1=NN(c2ccc(Cl)c(C(=O)O)c2)C(=O)/C1=C/c1ccc(-c2ccccc2[N+](=O)[O-])o1,–,1.41 µM (active)
C=C1c2c(Cl)ccc(O)c2C(O)=C2C(=O)[C@]3(O)C(O)=C(C(N)=O)C(=O)[C@@H](N(C)C)[C@@H]3[C@@H](O)C12 (stereo partly specified),–,2.51 µM (active)
CCc1cccc(C)c1NS(=O)(=O)c1ccc(-c2cc(C)no2)s1,-1.65% (inactive),–
Cc1cc(C)cc(OCC(=O)Nc2c(C(=O)c3ccccc3)oc3ccccc23)c1,13.4% (inactive),–

SMILES,"activity, negative = inhibition",Potency
C=C(C)C(=O)O[C@H]1C/C(C)=C\C(=O)/C=C(\C)[C@H](O)[C@@H]2OC(=O)C(=C)[C@@H]21,–,35.5 µM (active)
COc1ccc(Cn2c(=O)n(-c3ccccc3C)c(=O)c3c4c(sc32)CN(C(C)=O)CC4)cc1,26.2% (inactive),–
COc1ccc(-c2[nH]c3c(c2-c2c(-n4cccc4)n(C)c(=O)n(C)c2=O)c(=O)n(C)c(=O)n3C)cc1,33.3% (inactive),–
Cc1ccc(Cn2c(=O)n(Cc3nc(-c4ccccc4)no3)c(=O)c3cc4c(cc32)OCO4)cc1,-10.1% (inactive),–
CCOc1cc(-c2nnc(SCC(=O)NC3CCCCC3)nc2-c2ccc(OC)c(OCC)c2)ccc1OC,26.3% (inactive),–
CCc1nnc(NC(=O)C2CCCN2S(=O)(=O)c2ccccc2)s1 (stereo unspecified),-7.41% (inactive),–
C[N+]1(CC(=O)c2cccs2)CCOCC1,14.8% (inactive),–
Cc1cc(C)cc(NS(=O)(=O)c2ccc3[nH]cc(C(=O)N4CCCCC4)c(=O)c3c2)c1,-3.74% (inactive),–
CC(C)(C)OC(=O)N1CCC(c2c(C(=O)Nc3ccc4c(c3)OCO4)cnn2-c2ccccc2)CC1,16.7% (inactive),–
COc1ccccc1C(=O)OCc1cc(=O)n2nc(-c3cccs3)sc2n1,–,79.4 µM (active)
Cc1ccc(C=O)cc1Cl,27.8% (inactive),–
Nc1ccc(/C=C/c2ccnc3ccccc23)c([N+](=O)[O-])c1,28.7% (inactive),–
CCOc1ccccc1NC(=O)CN1CCN(S(=O)(=O)c2ccc(Br)cc2)CC1,3.35% (inactive),–
CC1CCCCN1S(=O)(=O)c1ccc(F)c(C(=O)Nc2ccccc2C(F)(F)F)c1 (stereo unspecified),13.6% (inactive),–
CCOc1ccc(NC(=O)CSc2nnc3c(n2)[nH]c2ccc(S(=O)(=O)N4CCOCC4)cc23)cc1,10% (inactive),–
Cc1ccccc1CN1CCC(CNC(=O)c2c(C)oc3ncnc(N4CCCCC4)c23)CC1,-25.9% (inactive),–
Cc1ccc(CN(C(=O)COc2ccc(Cl)cc2C)C2CCS(=O)(=O)C2)o1 (stereo unspecified),-3.04% (inactive),–
COc1ccc(CNC(=O)COC(=O)c2ccc(C)c(S(=O)(=O)N3CCOCC3)c2)cc1OC,33.4% (inactive),–
O=[N+]([O-])c1ccc(/C=C/c2ccc3cccnc3c2)cc1,15.2% (inactive),–
COc1cc(C(CC(=O)NCCC(C)C)N2Cc3ccccc3C2=O)cc(OC)c1OC (stereo unspecified),5.25% (inactive),–
COc1cccc(CNC(=O)c2ccc3c(c2)sc2nc(-c4cccc(OC)c4)cn23)c1,1.33% (inactive),–
O=C(Cc1ccccc1)Nc1cccc(C(=O)N/N=C/c2ccco2)c1,4.91% (inactive),–
O=c1[nH]c(CN2CCN(S(=O)(=O)c3ccc4c(c3)OCCO4)CC2)nc2sc3c(c12)CCCC3,3.88% (inactive),–
COC1=C(N2CCOCC2)C(=O)c2ccccc2C1=O,–,14.1 µM (active)

SMILES,"activity, negative = inhibition",Potency
COc1ccc2[nH]c(C(=O)N/N=C/c3cc(OC)c(OC)c(OC)c3)cc2c1,–,17.8 µM (active)
COC(=O)c1ccc2c(c1)N(CC(=O)Nc1ccc(C)c(C)c1)C(=O)c1ccccc1S2,9.94% (inactive),–
O=C(NC1=CC(=O)c2ccccc2C1=O)c1ccccc1,–,3.55 µM (active)
COc1ccc(Cc2nnc(NC(=O)c3cc(OC)c(OC)c(OC)c3)s2)cc1OC,-6.07% (inactive),–
O=C(Nc1ccccc1C(F)(F)F)c1nc(S(=O)(=O)Cc2ccccc2F)ncc1Cl,-5.98% (inactive),–
S=c1[nH]nc(-c2cc(-c3ccccc3)n[nH]2)n1/N=C/c1c2ccccc2cc2ccccc12,–,20 µM (active)
COc1cc(OC)c(OC)cc1/C=C1\C=Cc2ccccc21,5.35% (inactive),–
CCCN1CCN(CCCNC(=O)c2cnn(-c3ccc(C)cc3)c2-n2cccc2)CC1,15% (inactive),–
CN(Cc1ccccc1)S(=O)(=O)c1nnc(NC(=O)c2ccccc2F)s1,1.73% (inactive),–
Cc1ccc(S(=O)(=O)N2CCCc3cc(NS(=O)(=O)c4cc(C)ccc4C)ccc32)cc1,12.8% (inactive),–
Cc1cccc(-n2ncc(C(=O)N3CCN(c4ccc(Cl)cc4)CC3)c2C2CCN(C(=O)OC(C)(C)C)CC2)c1,16.7% (inactive),–
COc1ccc(Cl)cc1C(=O)NNC(=S)NC(=O)/C=C/c1ccco1,16.2% (inactive),–
CCc1ccc(NC(=O)CN2C(=O)CSC2=O)cc1,-2.66% (inactive),–
COc1cc(N/C=C2\CC(=O)NC(C)=C2C#N)cc(OC)c1OC,–,10 µM (active)
O=C(O)c1ccc(Cn2c(SCc3ccc(F)cc3)nc3ccncc32)cc1,-4.26% (inactive),–
COc1ccc(CCNC(=O)c2c3c(nc4ccccc24)C(=O)N(C2CCCCC2)C3)cc1OC,8.03% (inactive),–
COc1ccccc1CNc1nc2ccc(Cl)cc2n2cnnc12,2.76% (inactive),–
CCC(C)N(c1ccc(/C=C/c2ccnc3ccccc23)cc1)C(C)CC (stereo unspecified),10% (inactive),–
O=C1CCCN1C(=O)COc1ccc([N+](=O)[O-])cc1,-4.78% (inactive),–
O=C(CSc1nc(Nc2ccc(F)c(F)c2)c2ccccc2n1)c1ccc(Cl)cc1,14.1% (inactive),–
CN(c1ccc(O)cc1)c1nc(-c2cccnc2)cs1,5.31% (inactive),–
Cc1ccccc1NC(=O)CN1C(=O)N/C(=C\c2cccn2-c2cccc(C(=O)O)c2)C1=O,–,5.62 µM (active)
COc1ccc(-c2nc(=N)sn2-c2ccccc2)cc1,-18.6% (inactive),–
CCN1CCN(CCCNC(=O)c2ccc3c(c2)sc2nc(-c4ccc(OC)cc4)cn23)CC1,21.9% (inactive),–

SMILES,"activity, negative = inhibition",Potency
CCOc1ccccc1NC(=O)CCn1cnnn1,12.4% (inactive),–
O=C(NCCCO)C(=O)Nc1c2c(nn1-c1ccccc1)CSC2,10.5% (inactive),–
Cc1ccccc1OCc1nc2c3cnn(-c4ccccc4F)c3ncn2n1,16% (inactive),–
CC(/C=C/C1(O)C(C)CC(=O)CC1(C)C)OC1OC(CO)C(O)C(O)C1O (stereo unspecified),–,79.4 µM (active)
COc1ccc(-c2nc3sc(CCNS(=O)(=O)c4ccc(F)c(C)c4)c(C)n3n2)cc1,12.4% (inactive),–
CC1=C(C)C(=O)OC(C(C)C2CCC3C4CC=C5CC(OC6OC(COC7OC(CO)C(O)C(O)C7O)C(O)C(O)C6O)CC(O)C5(C)C4CCC23C)C1 (stereo unspecified),-19.9% (inactive),–
C[N+](C)(CCCCCC[N+](C)(C)CCCN1C(=O)c2cccc3cccc(c23)C1=O)CCCN1C(=O)c2cccc3cccc(c23)C1=O,–,2.24 µM (active) and 20 µM (active)
CCCc1cc(=O)oc2c(C)c(OCC(=O)NCc3ccccn3)ccc12,-18.4% (inactive),–
CCn1cc(C(=O)N2CCN(c3cc(C)ccc3C)CC2)c(=O)c2cc(S(=O)(=O)N(C)C3CCCCC3)ccc21,7.13% (inactive),–
O=C(CN1C(=O)COc2ccccc21)Nc1ccc(F)cc1,25.2% (inactive),–
O=C(Nc1ccc2oc(-c3ccc(O)c(Br)c3)nc2c1)c1cc2ccccc2o1,25% (inactive),–
O=C(COc1ccccc1)Nc1ccc(C(=O)N2CCCC2)cc1,–,89.1 µM (active)
O=C(Nc1ccc(F)cc1F)c1ccc2c(=O)n3c(nc2c1)CCCCC3,-8.57% (inactive),–
COC(=O)c1ccc(Cn2c(SCC(=O)N(C)c3ccccc3)nc3ccccc32)cc1,-4.29% (inactive),–
O=C(CSc1nc2ccccc2c(=O)[nH]1)Nc1nc(-c2ccc(Br)cc2)cs1,–,6.31 µM (active)
O=C1/C(=C/c2coc3ccc(O)cc3c2=O)SC(=S)N1c1ccccc1,-10.5% (inactive),–
CC(=O)Nc1ccc(NC(=O)C2CCCN(S(=O)(=O)c3ccc4c(c3)CCCC(=O)N4)C2)cc1 (stereo unspecified),2.46% (inactive),–
Cn1c(CC(=O)NNC(=O)c2ccccc2F)nc2ccccc21,–,70.8 µM (active)
COc1cc(NC(=O)c2nc3ccccc3nc2C)cc(OC)c1OC,33.3% (inactive),–
NC1=NC(c2cc(F)cc(F)c2)n2c(nc3ccccc32)N1 (stereo unspecified),4.72% (inactive),–
O=C(Nc1cc(Cl)cc(Cl)c1)c1ccc2c(c1)N(Cc1cccc(Cl)c1)C(=O)c1ccccc1S2=O (stereo unspecified),-3.86% (inactive),–
O=C(COc1ccc(Cl)cc1)Nc1ccc(-c2nc3cc(Cl)ccc3o2)c(O)c1,28.2% (inactive),–
COc1ccc(N2CCN(C(=O)CNC(=O)c3ccc(C(C)(C)C)cc3)CC2)cc1,21.1% (inactive),–
Cc1ccc(C)c(S(=O)(=O)c2nnn3c2nc(N2CCOCC2)c2sccc23)c1,28.5% (inactive),–
